The panel holds about 83,000 compounds, 20% with a hit somewhere; the sample as a whole holds those more often.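 Values shown are percent growth following 48 h exposure of cells in 96-well plates to a single concentration of compound; below 10 was considered active.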 A number with no mark means an inactive call. Calls of active or inactive are those of the source.

Among the test systems are T-47D breast; BT-549 breast; MDA-MB-435 melanoma; SW-620 colon; HCT-116 colon; HCC-2998 colon; KM12 colon; MCF7 breast.
Common to all, as to assay: NCI-60 one-dose screen, 48 h (100 = growth as untreated, 0 = no growth, -100 = all killed)
Conditions in all cases: 10 µM unless noted

As to `CN(C)CCSC1=Nc2ccc(Cl)cc2C(c2ccccc2Cl)N(C)C1` (centres undefined), the growth in the assay with T-47D breast was 57.9%; with BT-549 breast, 76.4%; with MDA-MB-435 melanoma, 62.2%; in the assay with SW-620 colon, 87.4%; in the assay on HCT-116 colon it was 65.1%; in the assay on HCC-2998 colon it was 81%. The growth with KM12 colon is 61.6%.

Consider `CCCCCCC1N=C(N)N=C(N)N1c1cccc(Cl)c1` (centres undefined), for which the growth in the assay on T-47D breast was 51.8%; with MDA-MB-435 melanoma, 24.1%; in the assay with SW-620 colon it was 27%; in the assay with MCF7 breast it was 22.4%; with HCT-116 colon it was 16.6%; in the assay with HCC-2998 colon it was 10.3%. In the assay on KM12 colon, the growth was 18.6%.

For `CCCCCCCCCCCCCCCCCC[S+](C)CC` (centres undefined), the growth in the assay on T-47D breast is 16.6%; with BT-549 breast, 45.1%; in the assay with SW-620 colon it was 28.1%; with HCT-116 colon, 27.8%; in the assay with HCC-2998 colon it was 50.2%; with KM12 colon, -31.7% (active).

As for `CC1(O)CCCCCC1`, the growth is 97% with T-47D breast; 96.1% in the assay on BT-549 breast; 103% with MDA-MB-435 melanoma; 100% in the assay with SW-620 colon; 99.4% in the assay with HCT-116 colon; 98.8% in the assay on HCC-2998 colon. Besides, the growth with KM12 colon was 106%.

For the molecule `CCC1C[N+]2=C(c3cc(OC)c(OC)cc3CC2)c2c1cc1n2CCc2cc(OC)c(OC)cc2-1` (centres undefined), the growth in the assay on T-47D breast was 6.69% (active); in the assay with BT-549 breast it was 26.7%; in the assay on MDA-MB-435 melanoma it was 5.51% (active); in the assay with SW-620 colon it was 48.8%; with HCT-116 colon, 40.4%; with HCC-2998 colon, 34%. Also, the growth in the assay on KM12 colon was 7.73% (active).

As to `CCCCCCCCCCCCCCCc1ccc(C(=O)C[n+]2ccccc2)cc1`, the growth was -25.1% (active) with T-47D breast; -78.1% (active) in the assay with MDA-MB-435 melanoma; -79.1% (active) with SW-620 colon; -88.6% (active) in the assay with MCF7 breast; -97.7% (active) in the assay on HCT-116 colon; -83.4% (active) in the assay on HCC-2998 colon. For the same molecule, the growth in the assay on KM12 colon was -97.7% (active).

Turning to `O=C(c1ccccc1)C(O)C(Br)(CBr)c1ccccc1` (centres undefined), the growth in the assay on T-47D breast was 98.6%; in the assay on BT-549 breast, 68.4%; in the assay on MDA-MB-435 melanoma it was 67.4%; in the assay on HCT-116 colon, 57.2%; in the assay on HCC-2998 colon, 87.1%; with KM12 colon it was 80.5%.

Take `Cc1cc2cccnc2c2ncccc12`: the growth with T-47D breast is 2.22% (active); in the assay with BT-549 breast, 36%; with MDA-MB-435 melanoma, 35.9%; with SW-620 colon, 31.6%; with HCT-116 colon it was 14%; in the assay with HCC-2998 colon it was 29.5%. The growth in the assay on KM12 colon is 28.5%.

Regarding `Cc1cc(I)nc2ccccc12`, the growth in the assay on T-47D breast is 95.8%; with BT-549 breast it was 104%; with MDA-MB-435 melanoma, 112%; in the assay with SW-620 colon it was 107%; in the assay on HCT-116 colon it was 106%; in the assay with HCC-2998 colon, 103%. For the same molecule, the growth in the assay on KM12 colon is 115%.

With `COc1cc(OC)c(/C=C/c2c3ccccc3cc[n+]2C)c(OC)c1`, the growth with T-47D breast was 13%; with MDA-MB-435 melanoma, 2.01% (active); in the assay on SW-620 colon, 28.2%; in the assay on MCF7 breast, 12.9%; in the assay on HCT-116 colon, 18.5%; in the assay with HCC-2998 colon, 21.8%. In addition, in the assay with KM12 colon, the growth was 6.03% (active).

Turning to `Cc1cccc2c(N)c3ccccc3nc12`, the growth was -2.75% (active) in the assay on T-47D breast; 14% in the assay with BT-549 breast; -12.1% (active) in the assay on MDA-MB-435 melanoma; 0.0537% (active) in the assay with SW-620 colon; 0.783% (active) in the assay with HCT-116 colon; 2.09% (active) in the assay with HCC-2998 colon. Also, the growth in the assay on KM12 colon was 9.35% (active).

As for `CCOC(=O)/C(=C\c1ccc2ccccc2c1)P(=O)(OCC)OCC`, the growth was 32.4% in the assay on T-47D breast; 39.8% in the assay with BT-549 breast; 24% with MDA-MB-435 melanoma; 2.35% (active) in the assay with SW-620 colon; 4.87% (active) in the assay on HCT-116 colon; 13.6% in the assay with HCC-2998 colon. The growth in the assay with KM12 colon is 39.2%.

Consider `CC(C)Nc1ccc(Nc2ccc(NC(C)C)cc2)cc1`, for which the growth in the assay with T-47D breast was 31.9%; with MDA-MB-435 melanoma, 51.4%; in the assay with SW-620 colon, 47.9%; in the assay with MCF7 breast, 28.9%; in the assay on HCT-116 colon, 25.7%; in the assay on HCC-2998 colon it was 61.2%. In addition, the growth in the assay with KM12 colon is 29.3%.

In the case of `O=C(C[P+](c1ccccc1)(c1ccccc1)c1ccccc1)c1ccccc1`, the growth was 89.9% in the assay with T-47D breast; 98.5% in the assay on MDA-MB-435 melanoma; 97.3% in the assay with SW-620 colon; 76.8% in the assay with HCT-116 colon; 93.9% in the assay on HCC-2998 colon; 101% in the assay on KM12 colon.

In the case of `CC(O)C(O)C(O)C(O)C(O)C(=O)NNc1ccccc1` (centres undefined), the growth with T-47D breast was 76.4%; with MDA-MB-435 melanoma it was 86.4%; in the assay on SW-620 colon it was 75.6%; in the assay on MCF7 breast, 88.1%; in the assay on HCT-116 colon, 87.6%; in the assay with HCC-2998 colon it was 95.1%. Also, the growth in the assay with KM12 colon is 85.7%.

With `N#CC1c2ccccc2C=CN1C(=O)CCCl` (centres undefined), the growth in the assay on T-47D breast is 52.4%; in the assay with MDA-MB-435 melanoma it was 94%; in the assay on SW-620 colon, 55.8%; in the assay with MCF7 breast, 24.8%; with HCT-116 colon it was 84.1%; in the assay with HCC-2998 colon it was 110%. Besides, the growth with KM12 colon was 86.4%.

Consider `CCC(C)(O)Cc1ccc(Cl)cc1` (centres undefined), for which the growth with T-47D breast was 94.9%; in the assay on MDA-MB-435 melanoma, 101%; in the assay with SW-620 colon it was 99.4%; with MCF7 breast it was 92.8%; in the assay on HCT-116 colon it was 97.7%; in the assay with HCC-2998 colon it was 109%. Moreover, in the assay with KM12 colon, the growth was 101%.

`O=[N+]([O-])c1ccc2c(c1)Cc1ccccc1-2`: the growth in the assay on T-47D breast is 94%; in the assay on MDA-MB-435 melanoma, 99.4%; in the assay on SW-620 colon, 95.8%; in the assay on MCF7 breast, 94.8%; in the assay on HCT-116 colon, 91.3%; with HCC-2998 colon it was 98.3%. For the same molecule, the growth in the assay with KM12 colon is 98.3%.

As to `Cc1cc(C)c([I+]c2c(C)cc(C)cc2C)c(C)c1`, the growth with T-47D breast is 0.613% (active); in the assay on MDA-MB-435 melanoma it was -81.2% (active); in the assay with SW-620 colon, -40.1% (active); with HCT-116 colon it was -87.1% (active); with HCC-2998 colon it was -85.5% (active); in the assay with KM12 colon, -75.9% (active).

Values taken from PubChem BioAssay (NCI).
